The source of these data is PubChem BioAssay AID493027 (The Scripps Research Institute Molecular Screening Center, 2011).

Among all 2,000 compounds or so, about 45 (2%) were called active. The sample as a whole holds a higher share of actives than the screen did. A number with no mark means an inactive call.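 The calls were made as follows: active = inhibition above the screen-wide mean inhibition plus 3 SD (cut at about 44% in these data); inactive = the rest.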

This assay deals with Perilipin-1 (Homo sapiens) + 1-acylglycerol-3-phosphate O-acyltransferase ABHD5 (Homo sapiens) (UniProt O60240+Q8WTS1). The assay is described as follows: blockers of ABHD5 binding to perilipin-1 – cell lysate, split luciferase complementation, luminescence, NIH validation set, pilot screen (AID 493027).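 Also: 0% = DMSO wells with the 100% control not disclosed.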 The settings on record: split G. princeps luciferase complementation, 4 h; at 7.9 µM, stronger effect = higher value.
Chain of Perilipin-1 (Homo sapiens) + 1-acylglycerol-3-phosphate O-acyltransferase ABHD5 (Homo sapiens) (O60240 whole entry, looked up): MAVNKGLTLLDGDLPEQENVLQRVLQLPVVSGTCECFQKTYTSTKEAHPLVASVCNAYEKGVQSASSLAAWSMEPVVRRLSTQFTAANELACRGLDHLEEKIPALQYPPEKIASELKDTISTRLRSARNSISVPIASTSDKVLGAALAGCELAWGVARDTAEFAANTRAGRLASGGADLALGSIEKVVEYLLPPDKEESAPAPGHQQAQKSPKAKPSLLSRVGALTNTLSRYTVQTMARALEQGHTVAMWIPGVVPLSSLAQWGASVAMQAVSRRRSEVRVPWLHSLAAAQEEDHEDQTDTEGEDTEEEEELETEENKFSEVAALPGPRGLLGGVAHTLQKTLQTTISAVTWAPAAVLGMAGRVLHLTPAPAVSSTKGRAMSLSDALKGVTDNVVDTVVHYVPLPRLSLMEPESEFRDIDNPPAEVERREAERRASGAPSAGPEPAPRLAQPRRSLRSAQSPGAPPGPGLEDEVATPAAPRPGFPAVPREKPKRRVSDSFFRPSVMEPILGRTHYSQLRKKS
Chain of Perilipin-1 (Homo sapiens) + 1-acylglycerol-3-phosphate O-acyltransferase ABHD5 (Homo sapiens) (Q8WTS1 whole entry, looked up): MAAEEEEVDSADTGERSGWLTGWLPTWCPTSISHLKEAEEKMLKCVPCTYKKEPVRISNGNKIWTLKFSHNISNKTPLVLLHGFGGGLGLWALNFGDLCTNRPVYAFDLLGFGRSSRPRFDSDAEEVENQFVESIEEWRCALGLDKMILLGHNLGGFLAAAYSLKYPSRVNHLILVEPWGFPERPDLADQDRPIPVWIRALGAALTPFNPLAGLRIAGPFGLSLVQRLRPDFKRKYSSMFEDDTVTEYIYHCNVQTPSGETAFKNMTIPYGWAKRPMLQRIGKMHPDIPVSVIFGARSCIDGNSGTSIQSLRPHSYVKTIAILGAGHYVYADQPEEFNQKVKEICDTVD
For `Cn1cc(/C=C/C(=O)c2ccccc2)c2ccccc21`, the inhibition – broadly, the drop in the measured response relative to a control, in per cent – is 13.9%.
To `O=c1cc(CN2CCN(c3cccc(Cl)c3)CC2)c2cc(O)c(-c3ccccc3)cc2o1` belongs 1.13%.
For `O=P(c1ccccc1)(c1ccccc1)c1nc(-c2ccc(Cl)cc2)oc1N1CCOCC1` the value was 2.59%; for `COC(=O)c1ccc(=O)n(Cc2ccco2)c1`, 12.2%.
Take `COc1ccc(-c2nc(NC(C)=O)sc2-c2ccc(OC)cc2)cc1`: the inhibition is 11.4%.
As for `COc1cc(C2C(C(C)=O)=C(O)C(=O)N2c2ccc(C)cc2)ccc1O` (stereo not drawn), the inhibition is -3.68%.
On to `CC(=O)N(CCC(Cc1ccccc1)c1ccco1)Cc1ccco1` (stereo not drawn), for which the inhibition was 40.8%.
In the case of `CCc1cc2c(=O)c(-c3nc(C)cs3)coc2cc1OC(C)C(=O)NCCO` (stereo not drawn), the inhibition was -3.43%.
For `COc1cc2cc(C)nc(Cc3cccc4ccccc34)c2cc1OC` the value was 16.5%.
For `CCOc1ccc(CC2CCC(=O)NC2=O)cc1` (stereo not drawn), the inhibition was 3.55%.
For `COc1ccc(CCNC(=O)c2c(O)c3c([nH]c2=O)CCCC3)cc1` the value was 3.26%; for `Cc1ccc2c(c1)C(O)(CC(=O)/C=C/C=C/c1ccccc1)C(=O)N2` (stereo not drawn), 16.4%; for `CCc1oc2ccccc2c1C(=O)c1cc(Br)c(O)c(Br)c1`, 57.3% (active).
For `COc1ccc(CNCCC(c2ccc(F)cc2)c2ccc(OC(C)C)cc2)cc1OC` (stereo not drawn) the value was -6.56%; for `COc1cccc2cc(-c3ccccc3)c(=O)oc12`, -3.48%; for `Cc1ccc(NCCC(=O)c2ccccc2)cc1Cl`, -2.97%.
Consider `COc1ccc(/C=C/C(=O)c2cc3cccc(OC)c3oc2=O)cc1`, for which the inhibition is 60.6% (active).
As to `CCC1(c2ccccc2)NC(=S)N(c2ccc(C)c(C)c2)N1` (stereo not drawn), the inhibition is -0.55%.
To `CSCC[C@H](NC(=O)OC(C)(C)C)C(=O)N1CCC(C(=O)N[C@@H](C)C(=O)O)CC1` belongs -2.64%; to `COc1cc(OC)cc(C(=O)N[C@@H](CCSC)c2nc3ccccc3[nH]2)c1`, 2.97%.
For `COc1ccc(/C=C\C(=O)c2c(O)ccc3c(C)cc(=O)oc23)cc1OC` the value was 62.7% (active); for `CCOc1cccc(N2C(=O)CC(N(CCc3ccc(OC)c(OC)c3)C(=O)CC)C2=O)c1` (stereo not drawn), -6.24%.
For `CC(C)[N+]1(C)[C@@H]2CC[C@H]1CC(OC(=O)C(CO)c1ccccc1)C2` (stereo partly drawn) the value was -5.55%; for `CN1[C@@H]2CC[C@H]1CC(OC(=O)C(CO)c1ccccc1)C2` (stereo partly drawn), -16.1%; for `O=C(/C=C/c1ccco1)N1CCN(c2ccccc2)CC1`, 4.55%.
In the case of `CC(=O)c1c(C)c(C)c2n1CCn1c(C)ccc1-2`, the inhibition is 5.75%.
For `O=C(NCCN1CCCCC1)c1c(O)c2ccccc2[nH]c1=O`, the inhibition is -2.32%.
To `COC(=O)c1cc(COc2ccc3ccc(=O)oc3c2)c(C)o1` belongs -9.09%; to `CC(C)N1C(=O)/C(=C\c2nc3ccccc3c(=O)[nH]2)c2ccccc21`, 70.2% (active).
For `CCN1C(=O)C(CC(=O)Nc2ccc(F)cc2)N(Cc2ccco2)C1=S` (stereo not drawn), the inhibition is 10.9%.
To `COc1ccc(CN(CCC(c2ccccc2)c2ccc(OC(C)C)cc2)C(=O)CCl)cc1OC` (stereo not drawn) belongs 64.4% (active).
For `Cc1ccc(S(=O)(=O)N[C@@H](C)C(=O)N2CCC(C(=O)N3CCC[C@H]3C(=O)O)CC2)cc1` the value was -8.3%.
For `Cn1cc(CN2CCCC(CO)(Cc3cccc(Cl)c3)C2)cn1` (stereo not drawn) the value was -10.7%; for `O=C1C(Cc2ccccc2)NC(=S)N1c1ccccc1` (stereo not drawn), -13.4%.
With `O=C(/C=C/c1ccccc1)/C=C/c1ccccc1`, the inhibition is 88.9% (active).
For the molecule `O=C1NC2(Nc3ccccc31)C(=O)Nc1ccc(Br)cc12` (stereo not drawn), the inhibition is 0.88%.
To `COc1ccc(/C=C2\CCc3ccccc3C2=O)c(OC)c1OC` belongs -0.86%; to `COc1ccc(C(=O)/C=C/c2cc(C(=O)O)cc3c2OCOC3)c(O)c1`, 67.3% (active).
Consider `CC(CCc1ccccc1)NC(=O)/C=C/c1ccccc1` (stereo not drawn), for which the inhibition is 2.76%.
For `COC(=O)c1cc(C(=O)NCCC(C)C)cc([N+](=O)[O-])c1`, the inhibition is -28.2%.
To `COc1ccc(C(=O)/C=C/c2ccc(OC(=O)c3cc(OC)c(OC)c(OC)c3)cc2)cc1` belongs 26.9%; to `COc1ccc2c(c1)CC[C@@H]1[C@@H]2CC[C@]2(C)C(=O)CC[C@@H]12`, -10.8%; to `O=C1C=CC(=O)C(C2=C3C(=O)N(CCc4ccccc4)CC(=O)N3CCC2)=C1`, 68.9% (active).
To `COc1cc2c(cc1OC)-c1cc(OCc3ccccc3Cl)nc(=O)n1CC2` belongs 15.9%.
For `O=c1c(-c2ccc3c(c2)OCCO3)coc2cc(OC3OC(CO)C(O)C(O)C3O)ccc12` (stereo not drawn) the value was -4.41%; for `COc1cccc(-n2c(C)c3c(OC)cccc(=O)c3c2C)c1`, 12%.
In the case of `COc1ccc2[nH]c(C)c(CN3CCC(C)CC3)c(=O)c2c1`, the inhibition was -4.96%.
For `CC(=O)c1cccc(NC(=O)N[C@@H](CC(C)C)C(=O)O)c1` the value was -3.15%; for `CNS(=O)(=O)c1ccc(C)cc1`, -13.4%; for `CC1=CC(=O)c2ccccc2C1=O`, 44.4% (active).
For `CCNC1=C(Cl)C(=O)c2ccccc2C1=O` the value was -12.7%; for `Cc1cc(C(=O)Nc2ccccc2C(=O)N2CCCCC2)ccc1[N+](=O)[O-]`, -3.48%; for `O=C(O)/C=C/c1ccc(O)c(O)c1`, -2.22%.
For `CC(=O)N[C@@H](CS)C(=O)O` the value was -18.8%.
Regarding `COc1ccc(CCN=C(N)C(C)c2ccccc2)cc1OC` (stereo not drawn), the inhibition is -12.2%.
For `Nc1cc(-c2ccncc2)c[nH]c1=O` the value was 49% (active); for `O=C1c2ccccc2C2(c3ccccc3)NCCN12` (stereo not drawn), 0.96%; for `CC(=O)Oc1ccc2occ(/C=N/c3cc(=O)[nH]c(=S)[nH]3)c(=O)c2c1`, -1.72%.
`N/C(=N\OS(=O)(=O)c1ccc2ccccc2c1)c1cccnc1`: the inhibition is 0.01%.
Take `COc1ccc2c(c1)C=CC1(O2)N(CCO)c2ccccc2C1(C)C` (stereo not drawn): the inhibition is 45.5% (active).
For `Cn1cc(C2N3CC4(C)CN2CC(C)(C3)C4=O)c2ccccc21` (stereo not drawn) the value was -7.09%; for `COc1ccc(C(=O)Nc2ccc(OC)c([N+](=O)[O-])c2)cc1Br`, 0.74%; for `COc1cc2c(cc1OC)/C(=C/c1ccc(Cl)cc1)C(=O)OC2`, 27.4%.
For `CCCC(=O)Nc1ccccc1NC(C)=O` the value was -6.46%; for `O=C(O)CCn1cnc2ccccc2c1=O`, 3.53%.
On to `COc1cc(NC(=S)NN2CCN(C)CC2)cc(OC)c1OC`, for which the inhibition was -10%.
For `CS(=O)(=O)Nc1cccc(C(=O)CC2(O)C(=O)Nc3ccc(Br)cc32)c1` (stereo not drawn), the inhibition was -3.35%.
For `O=C(O)c1cc(-c2ccccc2)nc2ccccc12` the value was -6.78%.
Turning to `COc1ccc(NC(=O)C2CCCN2C(=O)OC(C)(C)C)cc1` (stereo not drawn), the inhibition was -11.3%.
To `Cc1ccccc1C(=O)NNc1ncnc2c1cnn2C` belongs -10.4%; to `O=C1ON=C(c2ccc(Cl)cc2)/C1=C/c1ccc(O)cc1`, 82.8% (active); to `CC(C)(C)C(=O)NC(=S)Nc1sc2c(c1C(N)=O)CCC2`, 1.49%.
For `COc1cccc(OCc2cc(C3Nc4ccccc4C(=O)N3Cc3ccco3)ccc2OC)c1` (stereo not drawn) the value was 42.9%; for `CCN(CC)C(=O)c1ccc(O)c(OC)c1`, -1.24%.
For `COc1ccc(-c2c(NC(=O)c3ccco3)n(C)c3ccccc3c2=O)cc1` the value was -10.8%.
Take `NS(=O)(=O)c1ccc(CNC(=O)c2cc(-c3ccccc3)nc3ccccc23)cc1`: the inhibition is 10.2%.
To `COc1ccc(Cc2nc(-c3ccc(Br)cc3)no2)cc1` belongs -12%; to `COc1ccc(C2OC[C@H]3O[C@H](O)[C@H](NC(C)=O)[C@@H](O)[C@@H]3O2)cc1` (stereo partly drawn), -8.14%; to `O=C(Cc1ccccc1[N+](=O)[O-])NCCCN1CCOCC1`, -7.14%.
For the molecule `CCC(C)NCCOc1ccccc1C` (stereo not drawn), the inhibition is -6.76%.
Regarding `CC1(C)c2ccccc2N2CC(=O)NC21/C=C/c1ccco1` (stereo not drawn), the inhibition was 47.4% (active).
Consider `O=C(/C=C/Sc1ccccc1)c1ccccc1`, for which the inhibition was 81.5% (active).
To `COC(=O)C1=C(C)NC(C)=C([N+](=O)[O-])C1c1ccccc1C(F)(F)F` (stereo not drawn) belongs 1.42%; to `O=Cc1ccc(OC(=O)c2cccnc2)cc1`, -5.64%; to `O=C1CCCCCN1Cc1ccccc1`, -0.49%.
Regarding `O=C(O)c1ccc(C(=O)C(=O)c2ccccc2)cc1`, the inhibition is -8.11%.
For `OC(C#CCN1CCCC1)(c1ccccc1)c1cccnc1` (stereo not drawn) the value was 0.07%; for `Fc1ccc(-n2cc(CNCCc3ccccn3)c(-c3ccccc3Cl)n2)cc1`, 1.9%.
As for `C[C@H](NC(=O)Nc1ccccc1F)C(=O)O`, the inhibition is -0.07%.
With `O=C(/C=C/c1ccc2c(c1)OCO2)NCc1ccc(F)cc1`, the inhibition is -2.57%.
For `COCCn1c(SCCOc2ccccc2)nc2ccccc2c1=O` the value was -7.89%; for `COc1ccc(C2OC(=O)Cc3cc(OC)c(OC)cc32)cc1` (stereo not drawn), -1.64%; for `O=C(Nc1ccc(Oc2c(F)c(F)c(F)c(F)c2F)cc1)OC1CCN2Cc3ccccc3N=C12` (stereo not drawn), 71.9% (active).
For `CCOC(=O)C1CCCN(Cc2nc(Cc3cccc(F)c3)no2)C1` (stereo not drawn) the value was -4.38%; for `COc1ccc(C(=O)OCc2cc3cccc(C)c3[nH]c2=O)cc1`, -1.47%; for `COc1cc2c(cc1OC)CN(Cc1ccc(C)s1)CC2`, 2.36%.
For `CCc1ccc(/C=C2\Oc3cc(OC(=O)N4CCOCC4)ccc3C2=O)cc1` the value was 17.4%; for `O=C(Nc1ccc(Cl)cn1)Nc1ccccc1Cl`, -3.38%.
With `CC1(C)CC(C(CC(=O)N2CCCC2)Cc2ccccc2)CCO1` (stereo not drawn), the inhibition is -12.5%.
For `Cc1nc(C)c(C)nc1C`, the inhibition was -2.64%.
To `CS(=O)(=O)Oc1ccc2c(c1)O/C(=C\C=C\c1ccccc1)C2=O` belongs 58.8% (active).
For `Cc1nc(N)nc2c1CCCC2` the value was -5.16%; for `C=CCc1ccc(OCC(O)COc2ccc(CC=C)cc2OC)c(OC)c1`, -1.62%; for `COc1ccc(C2C3C(C)=NN=C3CC(C)(O)C2C(C)=O)cc1` (stereo not drawn), -2.63%.
Turning to `CC(C)=CCCC(C)CN1CCC(N2CCC(C(=O)N3CCCC3)CC2)CC1` (stereo not drawn), the inhibition is -9.96%.
For the molecule `CCCN1CCC(NC(=O)Nc2ccc(Br)cc2)CC1`, the inhibition was -9.54%.
With `CC(C)CCC1(CCNC(C)c2cccs2)CCOC(C)(C)C1` (stereo not drawn), the inhibition is -4.9%.
In the case of `O=C(Nc1cccc(Oc2c(F)c(F)c(F)c(F)c2F)c1)N1C[C@@H]2C[C@@H](C1)c1cccc(=O)n1C2`, the inhibition is 9%.
